# CHO-K1 Ca PAM = nonselective activator or artifact in parental CHO-K1 calcium assay; AID 602247; ATP EC20, Fluo-8 calcium fluorescence; 0% at ATP EC20, 100% at ATP max; activation, % at 3 µM; 360,000 tested, 0.02% active;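 active means activation above the run cutoff, the mean activation of all test compounds plus 3 SD, cut at about 40% in these data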;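 further: peak over basal fluorescence ratio in a 140 s read after ATP addition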
# M1 antag = human CHRM1 antagonism; AID 588852; 360,000 tested, 1.3% active; P11229; CHO-K1 hM1, Fluo-8 calcium fluorescence, ACh EC80 antagonist; inhibition, % at 3 µM;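 active means percent inhibition above its own plate's cutoff, namely the mean of that plate's compound wells plus 3 SD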;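 further: peak over basal fluorescence ratio during 140 s after agonist addition; 0% = ACh EC80 plus DMSO and 100% = DMSO alone without agonist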
# Target sequence (P11229 whole entry, looked up): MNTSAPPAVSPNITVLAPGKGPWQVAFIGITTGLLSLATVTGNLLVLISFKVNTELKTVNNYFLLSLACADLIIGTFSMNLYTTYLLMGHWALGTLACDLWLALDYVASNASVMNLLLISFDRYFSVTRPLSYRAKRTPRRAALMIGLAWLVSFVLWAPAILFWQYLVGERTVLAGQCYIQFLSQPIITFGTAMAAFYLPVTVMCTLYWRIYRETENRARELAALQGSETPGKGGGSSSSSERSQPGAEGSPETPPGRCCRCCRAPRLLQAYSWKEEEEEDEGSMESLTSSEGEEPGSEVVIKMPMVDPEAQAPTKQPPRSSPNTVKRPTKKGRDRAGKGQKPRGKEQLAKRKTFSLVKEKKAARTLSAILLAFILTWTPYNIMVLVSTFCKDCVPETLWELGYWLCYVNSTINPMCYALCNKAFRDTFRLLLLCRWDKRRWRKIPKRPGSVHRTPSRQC
# CHO-K1 Ca ag = nonselective activator or artifact in parental CHO-K1 cells; activation, % at 3 µM; Fluo-8 calcium fluorescence; scaled to maximal ATP response, vehicle zero; 360,000 tested, 0.48% active; in the data active means activation above about 15%;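 further: untransfected CHO-K1 host cells lacking M1 receptor as counterscreen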
# CHRM1 agonist = agonists of human M1 muscarinic receptor. P11229. CHO-K1 hM1, Fluo-8 calcium fluorescence, agonist mode; 0% DMSO, 100% acetylcholine EC100. activation, % at 3 µM. 360,000 tested, 0.33% active. AID 588814;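 active means activation above the run's mean compound activation plus 3 SD, cut at about 16% in these data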;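 further: peak over basal fluorescence ratio within a 140 s kinetic read after compound addition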
# CHO-K1 Ca antag = M1 antagonist counterscreen hit in parental CHO-K1 cells; inhibition, % at 3 µM; ATP-induced calcium, Fluo-8 fluorescence; 360,000 tested, 0.6% active;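 active means inhibition above a per-plate cutoff, the plate's mean sample inhibition plus 3 SD, cut at about 24% in these data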;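 further: 0% = DMSO plus EC80 ATP and 100% = DMSO alone without ATP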
# M1 PAM = human CHRM1 positive allosteric modulation | P11229 | CHO-K1 hM1, Fluo-8 calcium fluorescence, ACh EC20; 0% = ACh EC20, 100% = maximal ACh | activation, % at 3 µM | 360,000 tested, 0.088% active; in the data active means activation above about 19%, passing the limit was not always enough
# An asterisk follows results filed as active; . = no result shown. In the library only some 2.3% were active in any assay of this set; here they are far more common.
SMILES,CHO-K1 Ca PAM,M1 antag,CHO-K1 Ca ag,CHRM1 agonist,CHO-K1 Ca antag,M1 PAM
O=C(c1cc(COc2c(F)cccc2F)on1)N1CC[C@@H]2CCCC[C@H]2C1,6,-15,0,-7,-9,4
O=S(=O)(c1cnccc1N1CCN(CCO)CC1)N1CCCC1,-12,-16,0,-8,6,6
COc1ccc(S(=O)(=O)c2cnc3ccc(OC)cc3c2N2CCC3(CC2)OCCO3)cc1,17,28*,6,-1,1,-19
O=C1CCCCC(=O)[C@H](O)C[C@H](c2ccccc2)O1,17,.,1,.,-18,.
N#C/C(=C\c1c[nH]c2ccccc12)C(N)=O,-10,-4,1,2,-2,5
CCOc1ccccc1NC(=O)CN1CCCCCC1,-10,26*,0,-10,-31,-15
CC1(C2CCC3C4CCC5CC6(CCC5(C)C4C(=O)CC32C)OCCO6)OCCO1 (stereo not given),5,-24,0,-5,-9,25*
COc1ccc(C(CNC(=O)CNC(=O)c2ccc(F)cc2)N2CCCC2)cc1 (stereo not given),6,-6,0,-5,-6,4
O=C(COc1ccc2ccccc2c1)N1CCN(c2ccccc2O)CC1,-6,-9,1,-1,24*,-6
CCOc1ccc(CN(C)CC(=O)Nc2ccc(N3CCOCC3)cc2)cc1OC,17,-1,16*,-8,1,8
Cc1noc(C)c1S(=O)(=O)N(C)C[C@H]1OCCCC[C@H](C)Oc2ccc(NC(=O)CCCN(C)C)cc2C(=O)N([C@H](C)CO)C[C@@H]1C,11,-7,0,-10,-8,3
C[C@H]1CN(c2ccccc2)C(=O)[C@@H]1CC(=O)Nc1ccccc1,20,-2,4,3,-16,2
CCOC(=O)CN1C(=N)N(c2nc(NC(C)C)nc(OC)n2)CC1=O,-1,-11,0,-1,-10,13
CCN(CC)c1ccc(NC(=O)COC(=O)C2CCN(c3ccc(C(F)(F)F)cn3)CC2)cc1,16,-11,1,-4,7,9
O=C(Cc1ccccc1F)Nc1nc(-c2ccc(F)c(F)c2)cs1,7,9,6,-8,-7,-16
O=C(C[n+]1cc(-c2ccccc2)n2c1CCC2)c1cccs1,-8,3,1,-16,-11,-2
Cc1ccc(C(C)C)c(OCCCn2ccnc2C)c1,12,100*,1,-9,-10,-30
CCN(C[C@H]1N[C@@](CC)(C(=O)OC)[C@H]2C(=O)N(Cc3ccccc3)C(=O)[C@@H]12)C(=O)c1ccc(C(C)(C)C)cc1,17,28*,6,0,-9,-14
Cn1c(SCc2cccc([N+](=O)[O-])c2)nc2ccccc2c1=O,-9,36*,2,0,-3,-13
Cc1noc(C)c1CCC(=O)NC1CCCN(Cc2ccc(Cl)cc2)C1 (stereo not given),-30,36*,-1,-8,15,-16
CN(C)C(CNC(=O)c1ccc(NC(=O)CC#N)cc1)c1ccccc1 (stereo not given),-5,30*,0,-8,-5,-20
O=C(Nc1cc(Cl)cc(Cl)c1)Nc1cnccn1,-28,26,1,2,30*,-8
Cc1cccc(NC(=O)NNC(=O)c2ccccn2)c1,-13,-20,0,0,14,11
COc1ccc(C(C(=O)NC(C)(C)C)N(C(=O)CCC(=O)Nc2ccccn2)C2CCCCC2)cc1 (stereo not given),15,-6,0,5,-21,4
C[C@@]12C(=O)N(c3ccc(F)cc3)C(=O)N1[C@@H]1c3ccccc3OC[C@@H]1[C@H]2c1ccccc1,-13,3,0,0,-3,9
COc1ccc(N(C)S(=O)(=O)c2cccc(C(=O)Nc3ccc(-n4cnnn4)cc3)c2)cc1,13,29*,9,4,-1,-13
CCOc1cc(/C=C\[N+](=O)[O-])ccc1OCC(=O)Nc1ccccc1C,11,-9,1,4,-2,26*
O=C(COc1ccc(Cl)cc1Cl)NNC(=S)NC(=O)c1ccco1,12,-1,0,-2,-9,-1
CCc1ccc2[nH]c(O)c(N=Nc3nc(-c4ccccc4)cs3)c2c1,26,7,1,20*,-14,-3
CC(=O)c1ccc(N2CCN(c3ccccc3O)CC2)c([N+](=O)[O-])c1,-7,37*,19*,0,14,-25
